From PubChem BioAssay (NCATS) come the findings set out here.

Values joined by “and” are separate entries in the source; they are usually repeats but may differ in a detail not shown here. Equal entries are not always repeated. Results filed as inconclusive are left out. Values without a mark were called inactive. Active and inactive are the calls of the source. Unless noted, the call rests on the fitted dose curve; in most records, active means well fitted curve in either direction with a large enough effect (not every such curve was filed as active); inconclusive means small, poorly fitted or top-dose-only effect, or another doubt; inactive means flat fitted curve, though single readings scatter.

Experiment [1] in a line: AP1 Signaling Pathway (AID 357).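 Further: ME-180 reporter cells stimulated with EGF at its EC50 level; on the % scale 0 is the no-effect control and ±100 the full control effect.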 The settings on record: ME-180 AP-1-bla reporter, EGF-induced, beta-lactamase ratio, 5 h; series mostly up to 17.2 µM. The procedure, abridged:
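First, ME-180 AP-1-bla cells were cultured overnight at 37 °C in low-serum Opti-MEM. Next, titrated compounds with EC50 EGF were incubated 5 hours. Finally, CCF4 was added for 2.5 hours and the 460/530 nm ratio recorded.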

Experiment [2] in a line: Stat Signaling Pathway (AID 446).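 Further: ME-180 cervical cancer cells given 40 pM IL-6 alongside compound; SIE-controlled beta-lactamase reporter measured as 460/530 nm FRET emission ratio; on the % scale 0 is the no-effect control and ±100 the full control effect.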 The conditions noted are these: ME-180 (cervical carcinoma) SIE beta-lactamase reporter, IL-6 stimulated, 5 h; series mostly up to 17.2 µM. The procedure, abridged:
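Compound effects on IL-6-induced STAT reporter activity were measured in ME-180 cells. After overnight culture, cells were co-treated with 40 pM IL-6 for 5 hrs before beta-lactamase substrate loading at room temperature.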

Experiment [3] can be described thus: Cell Viability - BJ (AID 421; calls by dose curve;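 further: potency means the concentration at half of the fitted maximal effect; cells exposed to compound for 40 hours at 37 °C before readout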). The settings on record: BJ fibroblast viability, qHTS. The gist of the method: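 Luminescent ATP signal (CellTiter-Glo, 20 min at room temperature) served as the read-out of viable BJ cells after 40 hours of compound treatment. Responses were scaled between DMSO and 100 uM tamoxifen, and AC50 values were obtained by Hill modeling.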
For orientation: Quantitative high-throughput screening tests each substance at several concentrations.

Experiment [4] is described as follows: Cell Viability - Jurkat (AID 426;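 active means dose-dependent loss of cell ATP signal giving a full or clear fitted curve, ranked by lower potency value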;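 further: potency means the concentration at half of the fitted maximal effect; cells exposed to compound for 40 hours at 37 °C before ATP read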). The settings on record: qHTS. The gist of the method: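 Cytotoxicity was scored as loss of cellular ATP, measured by luciferase-based luminescence, in Jurkat clone E6-1 cells after 40 h compound treatment; tamoxifen and doxorubicin served as positive controls.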
Experiment [5] in a line: Cell Viability - Hek293 (AID 427;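 active means compounds whose dose-response curve shows a full or clear partial loss of cell viability, called from curve shape rather than a numeric limit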;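 further: potency means the concentration at half of the fitted maximal effect; cells exposed to compound for 40 hours at 37 °C before reading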). The settings on record: qHTS. The procedure, abridged: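 Luminescent ATP read-out (CellTiter-Glo, 20 min RT) after 40 hr compound exposure at 37 °C in complete medium. Signal normalized to DMSO (basal) and 100 uM tamoxifen (100% inhibition); concentration-response fitted with the standard Hill equation to give AC50.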
Experiment [6] in a line: Cell Viability - HepG2 (AID 433; calls by dose curve; further: potency means the concentration at half of the fitted maximal effect). The conditions noted are these: qHTS. The gist of the method:
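Cytotoxicity is scored as loss of intracellular ATP in HepG2 cells exposed to compounds for 40 h. Concentration-response curves, normalized to DMSO and 100 uM tamoxifen, give AC50 values.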

The nature of experiment [7]: Cell Viability - SK-N-SH (AID 435; calls by dose curve;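 further: potency means the concentration at half of the fitted maximal effect; compound exposure lasted 40 h at 37 °C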). The conditions noted are these: SK-N-SH neuroblastoma cell viability qHTS. The procedure, abridged: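 Cells seeded at 1500 per well and incubated 5 hr at 37 °C. Compound added, then 40 hr at 37 °C. CellTiter-Glo added, 20 min at room temperature, luminescence read.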
For experiment [8], the target named is Cytochrome P450 1A2 (Homo sapiens) (UniProt P05177). Description: p450-cyp1a2 (AID 410; calls by dose curve; further: potency means the concentration at half of the fitted maximal effect;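 on activity change, negative = inhibition: -100% = full effect of reference inhibitor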). The conditions noted are these: recombinant CYP1A2, luciferin-ME demethylation, luminescence; series mostly up to 57 µM. The gist of the method: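 Read-out is luminescence from luciferin produced by CYP1A2 demethylation of Luciferin-ME (100uM, at Km). Detection reagent stopped the 60 min NADPH-dependent reaction; signals were normalized to 57 uM furafylline.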
Chain of Cytochrome P450 1A2 (Homo sapiens) (P05177 whole entry, looked up): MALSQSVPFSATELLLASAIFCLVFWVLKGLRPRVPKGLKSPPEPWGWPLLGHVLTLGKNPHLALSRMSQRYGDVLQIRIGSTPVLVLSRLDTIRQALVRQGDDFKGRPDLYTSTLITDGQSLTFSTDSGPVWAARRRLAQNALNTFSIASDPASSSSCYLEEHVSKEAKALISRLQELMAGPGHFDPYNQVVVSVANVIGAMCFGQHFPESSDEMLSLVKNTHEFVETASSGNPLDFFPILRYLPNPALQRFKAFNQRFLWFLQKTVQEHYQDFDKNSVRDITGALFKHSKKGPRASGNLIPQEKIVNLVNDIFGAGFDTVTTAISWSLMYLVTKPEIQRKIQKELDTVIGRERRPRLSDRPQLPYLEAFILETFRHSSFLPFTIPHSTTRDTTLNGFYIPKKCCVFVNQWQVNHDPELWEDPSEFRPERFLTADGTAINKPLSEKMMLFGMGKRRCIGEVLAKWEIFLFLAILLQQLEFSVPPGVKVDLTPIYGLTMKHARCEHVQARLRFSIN

A short description of experiment [9]: NFAT Signaling Pathway (AID 444).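 Further: carbachol stimulus at about its EC50 of 1 µM final; on the % scale 0 is the no-effect control and ±100 the full control effect.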 The conditions noted are these: Jurkat NFAT-bla M1, carbachol, beta-lactamase ratio, 5 h. The procedure, abridged:
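Jurkat cells carrying an NFAT-driven β-lactamase reporter and co-transfected muscarinic M1 receptor were treated with compound plus carbachol (1 uM final, an EC50 level) for 5 h at 37 °C. CCF4 loading followed for 1 h at RT; 460/530 nm ratio gave %activity.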

For `CC(C)NCC(O)COc1ccc(CCOCC2CC2)cc1` (configuration not stated), the result in experiment [1] and in experiment [2] was inactive.

With `Nc1ccn([C@H]2CC[C@@H](CO)O2)c(=O)n1`, the Potency in [3], in experiment [4], in experiment [5], in [6] and in experiment [7] was above 92 µM each time.

As for `Cc1ccc(-c2cc(C(F)(F)F)nn2-c2ccc(S(N)(=O)=O)cc2)cc1`, the Potency in [3], in experiment [4], in experiment [5], in experiment [6] and in experiment [7] was above 92 µM throughout.

Take `CN(C)CCCN1c2ccccc2CCc2ccc(Cl)cc21`: the Potency in experiment [8] is 20 µM (active) and 5.01 µM (active) and 15.8 µM (active). Also, the activity change, negative = inhibition in experiment [9] (at 17.2 µM (top of the series)) is -83% (active). For the same compound, the compound was called inactive in experiment [2].

For the compound `NC(CO)C(=O)NNCc1ccc(O)c(O)c1O` (configuration not stated), the outcome in experiment [1] and in experiment [2] was inactive. Also, the activity change, negative = inhibition in experiment [9] (at 17.2 µM (top of the series)) was 13.6%.

For the compound `O=C(c1ccc(OCCN2CCCCC2)cc1)c1c(-c2ccc(O)cc2)sc2cc(O)ccc12`, the outcome in experiment [1] and in experiment [2] was inactive.

Turning to `CN(C)C(=O)C(CCN1CCC(O)(c2ccc(Cl)cc2)CC1)(c1ccccc1)c1ccccc1`, the outcome in experiment [1] and in experiment [2] was inactive. Besides, the activity change, negative = inhibition in experiment [9] (at 17.2 µM (top of the series)) is -23.1%; in [9] (at 38 µM (top of the series)), -13.2%.

Regarding `COc1cc2c(c(OC)c1OC)-c1ccc(OC)c(=O)cc1[C@@H](NC(C)=O)CC2`, the Potency in experiment [3] was above 92 µM; in experiment [4], 2.81 nM (active) and 1.63 nM (active); in experiment [5] it was above 92 µM; in experiment [6], above 92 µM; in [7] it was 9.09 nM (active) and 5.26 nM (active).

With `Clc1ccccc1C(c1ccccc1)(c1ccccc1)n1ccnc1`, the outcome in experiment [2] was inactive.

For the compound `CC(C)NCC(O)c1ccc(O)c(O)c1` (configuration not stated), the Potency in experiment [3], in experiment [5], in [6] and in [7] was above 92 µM throughout.

For `CCCNCC(O)COc1ccccc1C(=O)CCc1ccccc1` (configuration not stated), the result in experiment [1] and in experiment [2] was inactive.

In the case of `COc1ccc(C2CNC(=O)C2)cc1OC1CCCC1` (configuration not stated), the result in experiment [1] and in experiment [2] was inactive. Moreover, in experiment [9] (at 17.2 µM (top of the series)), the activity change, negative = inhibition is -22.4%.

Regarding `O=C1c2c(O)ccc(O)c2C(=O)c2c(NCCNCCO)ccc(NCCNCCO)c21`, the compound was called inactive in experiment [2].

On to `CN1CCN(C2=Nc3cc(Cl)ccc3Nc3ccccc32)CC1`, for which the outcome in experiment [1] and in experiment [2] was inactive. The activity change, negative = inhibition in [9] (at 38 µM (top of the series)) was -49.7% (active).

For the compound `CN(Cc1cnc2nc(N)nc(N)c2n1)c1ccc(C(=O)N[C@@H](CCC(=O)O)C(=O)O)cc1`, in experiment [8], the Potency result was “inactive”.

For the compound `O=C(CCCN1CCC(O)(c2ccc(Cl)cc2)CC1)c1ccc(F)cc1`, the result in [1] and in experiment [2] was inactive. For the same compound, the activity change, negative = inhibition in experiment [9] (at 38 µM (top of the series)) was -17.8%.
